Screening data from PubChem.
Most compounds without a hit are left out; they make up all but 2.1% or so of the library.
CFTR F508del cor – CFTR F508del correction in bronchial cells. CFBE cells, YFP halide quenching; stimulated with forskolin plus potentiator P3; % fluorescence drop versus neutral controls. activity (quench increase), % at 7.58 µM. 0.36% of 350,000 active;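 active means mean added fluorescence quench of at least 8% versus neutral control, with both replicates also reaching 8%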;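 further: cells transiently co-express mutant CFTR-F508del with the halide-sensitive YFP; corrector assay measuring rescue of mutant channel to the surface after 24 h compound exposure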
PvdQ inh – blocks Pseudomonas aeruginosa PvdQ acylase activity. purified PvdQ acylase, fluorescence plate reader. inhibition, % at 10 µM. 0.063% of 340,000 active. AID 488965; in the data active means inhibition above about 30%, passing the limit was not always enough;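 further: 0% = vehicle neutral wells and 100% = reference inhibitor wells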
ARNT TACC3 PPI – ARNT/TACC3 interaction disruption; Q9Y6A5; AlphaScreen His-ARNT PAS-B/GST-TACC3 binding, luminescence; TACC3 fragment carries E629A point mutation; inhibition, % at 9.99 µM; 0.66% of 390,000 active; AID 623870;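 active means mean inhibition of replicates at least 50% and at least half of replicates each reaching 50%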;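 further: 0% = complete ARNT plus TACC3 wells and 100% = ARNT alone without TACC3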
ERAP1 HTS inh – ERAP1 (human) enzyme inhibition; 0.15% of 340,000 active; Q9NZ08; recombinant ERAP1, Leu-AMC fluorescence, 60 min; inhibition, % at 10.7 µM; AID 652197;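 active means mean replicate inhibition of at least 30%, or all replicates individually reaching that 30% level; inactive means mean below 30% and not every replicate reaching it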;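 further: 0% = neutral control wells and 100% = L-leucinethiol positive control wells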
Target sequence (Q9NZ08 whole entry, looked up): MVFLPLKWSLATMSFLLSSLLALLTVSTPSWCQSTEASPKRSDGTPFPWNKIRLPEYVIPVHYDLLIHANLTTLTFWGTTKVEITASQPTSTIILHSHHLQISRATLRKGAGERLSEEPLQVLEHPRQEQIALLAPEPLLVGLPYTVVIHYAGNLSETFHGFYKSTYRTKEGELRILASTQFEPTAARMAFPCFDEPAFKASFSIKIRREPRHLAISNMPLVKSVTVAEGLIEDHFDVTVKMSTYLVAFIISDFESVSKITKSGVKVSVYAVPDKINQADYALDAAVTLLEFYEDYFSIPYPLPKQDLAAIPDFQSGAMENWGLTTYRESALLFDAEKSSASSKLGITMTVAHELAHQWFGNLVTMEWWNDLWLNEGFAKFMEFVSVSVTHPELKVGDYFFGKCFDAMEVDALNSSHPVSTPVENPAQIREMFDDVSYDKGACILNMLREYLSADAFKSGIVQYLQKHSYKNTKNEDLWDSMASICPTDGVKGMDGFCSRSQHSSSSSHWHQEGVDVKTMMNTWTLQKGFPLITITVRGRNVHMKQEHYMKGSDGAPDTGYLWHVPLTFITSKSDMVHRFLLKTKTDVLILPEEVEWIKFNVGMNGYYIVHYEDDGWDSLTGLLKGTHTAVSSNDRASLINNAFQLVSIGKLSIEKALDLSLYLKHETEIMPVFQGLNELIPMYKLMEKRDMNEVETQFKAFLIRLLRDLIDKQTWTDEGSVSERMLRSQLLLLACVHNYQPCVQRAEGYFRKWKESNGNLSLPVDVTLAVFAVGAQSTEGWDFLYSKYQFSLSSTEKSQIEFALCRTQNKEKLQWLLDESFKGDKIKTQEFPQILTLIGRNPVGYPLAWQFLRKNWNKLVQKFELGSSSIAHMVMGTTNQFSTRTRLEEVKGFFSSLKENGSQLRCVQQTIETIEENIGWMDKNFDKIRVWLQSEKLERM
Ecoli rRNA inh – inhibits bacterial ribosomal RNA function over humanized ribosomes; E. coli WT GFP vs humanized-ribosome RFP mutants, fluorescence, 24 h; active compounds read low; DMSO median 0, no signal -100; GFP signal change (wild-type ribosome), % (no concentration beside the values); 1.6% of 350,000 active; AID 720706;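 active means significant combined selectivity score with lowered wild-type GFP, culture density cut under 30%, mutant RFP and density less affected; inactive means any of these conditions unmet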
* = called active by the depositor.

Screening CC(C)NC(=O)N1CC2(C1)[C@H](c1ccccc1)[C@H](CO)N2Cc1cccnc1 returned CFTR F508del cor 0.1, ERAP1 HTS inh -12.1 and Ecoli rRNA inh -0.7.
`COc1ccc2c(c1)C(O)C(CO)C(C(=O)O)C2` (stereo not given) gave CFTR F508del cor 10.5*, PvdQ inh 3.7, ARNT TACC3 PPI -5.8, ERAP1 HTS inh 3.6 and Ecoli rRNA inh 8.4.
`COc1ccc(NC(=O)N(C)C[C@H]2OCCCC[C@@H](C)Oc3ccc(NC(=O)Nc4ccc(F)cc4)cc3C(=O)N([C@H](C)CO)C[C@H]2C)cc1` gave CFTR F508del cor 1.5, ARNT TACC3 PPI 16.0, ERAP1 HTS inh 1.4 and Ecoli rRNA inh -0.7.
For O=C(NC1=NN(c2ccccc2)CC1)Nc1ccccc1F the results were CFTR F508del cor 1.9, PvdQ inh 1.3, ARNT TACC3 PPI -9.2 and Ecoli rRNA inh -32.4*.
For O=C1CC(c2ccc(F)cc2)CC2=C1C=Nc1ccccc1N2 (stereo not given) the results were CFTR F508del cor 3.6, PvdQ inh -14.6, ARNT TACC3 PPI 4.3, ERAP1 HTS inh 1.5 and Ecoli rRNA inh 3.9.
Screening N#CCSc1nc2cc(C(=O)N3CCCC3)ccc2c(=O)n1Cc1ccccc1 returned PvdQ inh 3.8 and ARNT TACC3 PPI -12.5.
`S=c1[nH]nc(-c2cc(-c3ccccc3)n[nH]2)n1/N=C/c1cccc(Cl)c1` gave CFTR F508del cor -2.1, PvdQ inh -6.3, ARNT TACC3 PPI -0.9, ERAP1 HTS inh -0.4 and Ecoli rRNA inh -16.7*.
For CSc1nsc(NN)n1 the results were CFTR F508del cor -0.3, ERAP1 HTS inh 1.2 and Ecoli rRNA inh -32.9*.
`CCOC(=O)Cc1csc(NC(=O)c2cc3ccccc3o2)n1` gave CFTR F508del cor -2.3, PvdQ inh -11.1, ARNT TACC3 PPI 8.1, ERAP1 HTS inh 1.5 and Ecoli rRNA inh -19.2*.
For Cc1ccc(C(=O)Nc2cccc(C(O)c3ccccc3)c2)cc1 (stereo not given) the results were CFTR F508del cor 1.0, PvdQ inh -18.5, ARNT TACC3 PPI -0.5 and Ecoli rRNA inh -32.8*.
For S=c1nc(-c2ccccc2Cl)n(Cc2cccnc2)c2c1CCCC2 the results were PvdQ inh -6.5, ARNT TACC3 PPI -1.6, ERAP1 HTS inh 0.9 and Ecoli rRNA inh -26.2*.
COc1ccc(S(=O)(=O)N2CC[C@@H]3[C@@H](CO)N(C)c4ccc(-c5ccc(F)cc5)cc4[C@@H]32)cc1 was read as CFTR F508del cor 12.1*, ARNT TACC3 PPI 19.5, ERAP1 HTS inh -0.2 and Ecoli rRNA inh 1.2.
Screening O=C(c1cc2cc(F)ccc2[nH]1)N1CCN(Cc2ccc3c(c2)OCO3)CC1 returned CFTR F508del cor 1.3, PvdQ inh 11.9, ERAP1 HTS inh 1.8 and Ecoli rRNA inh -39.8*.
Screening Cc1ccc(Cl)cc1N1CCN(S(=O)(=O)c2ccc3[nH]c(=O)ccc3c2)CC1 returned CFTR F508del cor 0.3, PvdQ inh -1.2, ARNT TACC3 PPI -4.8, ERAP1 HTS inh 7.6 and Ecoli rRNA inh -4.7.
For O=C(N/N=C\c1ccccc1OCc1ccccc1)c1ccco1 the results were CFTR F508del cor 0.8, PvdQ inh 8.7, ERAP1 HTS inh -4.4 and Ecoli rRNA inh -4.5.
`Cc1onc(-c2c(Cl)cccc2Cl)c1C(=O)Nc1ccc2c(c1)OCO2` gave CFTR F508del cor 4.7, PvdQ inh -7.4, ARNT TACC3 PPI 2.7, ERAP1 HTS inh -1.1 and Ecoli rRNA inh -21.5*.
Screening O=C(Nc1ccccc1Cl)N1CCCN(c2nc(-c3ccccc3)ns2)CC1 returned CFTR F508del cor 0.0, PvdQ inh 1.6, ARNT TACC3 PPI -2.4 and Ecoli rRNA inh -31.9.
CSc1ccccc1NC(=O)C1CC(c2c(F)cccc2Cl)=NO1 (stereo not given) was read as CFTR F508del cor 1.1, PvdQ inh -14.6, ARNT TACC3 PPI -3.2, ERAP1 HTS inh 3.1 and Ecoli rRNA inh -25.2*.
C[C@H](CO)N1C[C@H](C)[C@H](CN(C)CC2CCCCC2)Oc2c(NC(=O)Nc3cccc4ccccc34)cccc2C1=O was read as CFTR F508del cor 1.9, ARNT TACC3 PPI -0.3, ERAP1 HTS inh -5.2 and Ecoli rRNA inh -0.6.
`COc1ccc2c3c(n(C)c2c1)[C@@H](CO)N(C(=O)Nc1ccc(F)cc1)CC31CN(S(=O)(=O)c2cccc(F)c2)C1` gave Ecoli rRNA inh -0.9.
`C[C@@H]1CN([C@@H](C)CO)C(=O)c2cc(NS(=O)(=O)c3cccs3)ccc2O[C@@H]1CN(C)S(C)(=O)=O` gave CFTR F508del cor -0.5, ARNT TACC3 PPI -4.8, ERAP1 HTS inh -3.0 and Ecoli rRNA inh 6.8.
`Cc1ccc(S(=O)(=O)Nc2ccc3c(c2)C(=O)N([C@@H](C)CO)C[C@H](C)[C@@H](CN(C)S(C)(=O)=O)OCCCC[C@H](C)O3)cc1` gave CFTR F508del cor -0.8, ARNT TACC3 PPI -7.5, ERAP1 HTS inh 3.0 and Ecoli rRNA inh -0.3.
`Cc1c(C(=O)NCCSCc2cccc(C(F)(F)F)c2)cnn1-c1ccc(F)cc1` gave CFTR F508del cor 0.0, PvdQ inh -14.6, ARNT TACC3 PPI -6.2, ERAP1 HTS inh 3.8 and Ecoli rRNA inh -36.6*.
Screening O=C(C[C@H]1CC[C@@H]2[C@H](COC[C@@H](O)CN2C(=O)Nc2cc(Cl)cc(Cl)c2)O1)N1CCOCC1 returned CFTR F508del cor 2.3, ARNT TACC3 PPI 30.1 and Ecoli rRNA inh -33.5*.
`CCCCSc1nc(N)c(C#N)c(-c2cccs2)c1C#N` gave CFTR F508del cor -0.8, PvdQ inh -10.3, ARNT TACC3 PPI 1.2, ERAP1 HTS inh -2.4 and Ecoli rRNA inh -31.4*.
For O=C(N/N=C/c1cccc(O)c1)c1ccc2c(c1)OCCO2 the results were CFTR F508del cor -0.7, PvdQ inh 12.4, ARNT TACC3 PPI 1.1, ERAP1 HTS inh 2.3 and Ecoli rRNA inh -20.6*.
`O=C(CSc1n[nH]c(-c2cccnc2)n1)Nc1ccccc1` gave PvdQ inh -8.0 and ARNT TACC3 PPI 3.0.
For Cc1cc(C)nc(N(C#N)Cc2cccc(Cl)c2)n1 the results were CFTR F508del cor 10.5*, PvdQ inh 25.2, ARNT TACC3 PPI 10.7, ERAP1 HTS inh 5.3 and Ecoli rRNA inh -37.6.
Screening C[C@@H]1CN([C@H](C)CO)C(=O)c2cc(-c3cccc(F)c3)cnc2O[C@H]1CN(C)C returned CFTR F508del cor 2.5, ARNT TACC3 PPI -1.7, ERAP1 HTS inh 2.7 and Ecoli rRNA inh 2.7.
`N=c1c2c(n(Cc3cccc(Cl)c3)c3c1CCC3)CCCC2` gave CFTR F508del cor 3.6, PvdQ inh -14.5, ARNT TACC3 PPI 8.4, ERAP1 HTS inh -2.0 and Ecoli rRNA inh -51.8*.
